# In all, about 2,400 compounds went through this assay and about 2,000 (83%) were called active. The set was probably picked from earlier hits. The list is a sample of the results. A number with no mark means an inactive call.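 How the source made its calls: active means inhibition above the solvent-only control well mean plus 3 SD, limit set per screening run (cut at about 23% in these data); inactive means the rest.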
# Target: Guanyl-specific ribonuclease T1 (Aspergillus oryzae (strain ATCC 42149 / RIB 40)) (UniProt P00651)
# Sequence (P00651 whole entry, looked up): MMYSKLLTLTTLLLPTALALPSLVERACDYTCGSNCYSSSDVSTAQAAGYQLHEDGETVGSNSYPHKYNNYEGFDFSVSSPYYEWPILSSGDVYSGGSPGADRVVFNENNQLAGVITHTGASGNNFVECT
# Assay: RNase T1 inhibitors, counter-screen for TPT1 inhibitor project, biochemical, fluorescence polarization (AID 2153);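 further: plate controls were DMSO wells with enzyme for no effect and wells without RNase T1 for full effect; inhibitors block cleavage so intact labeled substrate keeps polarization high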
# Conditions: RNase T1 cleavage, 1536-well, at 5 µM, active compounds read high
row,Structure (SMILES),inhibition
1,Cc1ccc2[nH]c(=O)c(CN3CCCCC3)c(-c3ccccc3)c2c1,3.06%
2,Cc1ccc(CSCC2Nc3ccc(C(=O)N4CCN(c5ccc(F)cc5)CC4)cc3NC2=O)cc1 (stereo not given),22.8% (active)
3,COc1ccc(Cc2nc(-c3ccccn3)no2)cc1OC,13.1%
4,Cc1cccc(NC(=O)c2ccc(COc3ccccc3[N+](=O)[O-])o2)n1,8.35%
5,COc1ccccc1/C=N/Nc1nc(C)c(C(C)=O)s1,39.1% (active)
6,CCOc1ccc2nc(/N=C/c3nc(-c4ccccc4)oc3O)sc2c1,65.4% (active)
7,C=CCC1=C/C(=C\c2c(N)n3nc(CC(=O)N4CCOCC4)sc3nc2=O)C=C(OC)C1=O,106% (active)
8,CC(C)c1ccc(Nc2nnc(SCC(=O)c3nnc(-c4ccccc4)o3)s2)cc1,29.1% (active)
9,CC[n+]1cc(C)ccc1/C=C/c1ccc(N(C)C)cc1,51.2% (active)
10,CCN(CC)C(=O)CSC(Nc1cccc(F)c1)=C(C#N)C#N,61.1% (active)
11,Nc1nonc1-n1nnc(C(=O)N/N=C/c2cc(Br)ccc2O)c1CSC1=NCCS1,41.6% (active)
12,Cc1sc2nc(COC(=O)C(NC(=O)c3ccc(Cl)cc3Cl)C(C)C)[nH]c(=O)c2c1C (stereo not given),66.8% (active)
13,CCN1/C(=C\c2ccc3ccccc3[n+]2CC)Sc2cc(C)ccc21,88.3% (active)
14,CCOC(=O)c1c(CC(C)C)csc1/N=C/C1=C(O)CCCC1=O,17.9%
15,CCOC(=O)/C(C#N)=C/c1ccc(N2CCCCC2)cc1,129% (active)
16,N#C/C(=C\c1ccc(N2CCOCC2)o1)C(=O)N1CCOCC1,165% (active)
17,Cc1cc(O)c(C(=O)/C=C/c2c(F)c(F)c(F)c(F)c2F)c(=O)o1,81.2% (active)
18,CCN(CC)c1ccc2cc(C(N)=O)/c(=N\NC(=O)c3ccncc3)oc2c1,135% (active)
19,COc1cc(/C=C(\C#N)c2nc3ccccc3[nH]2)ccc1O,112% (active)
20,Cc1cccn2c(=O)c(/C=C3\SC(=S)N(CC(C)C)C3=O)c(NCCCOC(C)C)nc12,131% (active)
21,CN1C(=O)/C(=C/C=C2\SCCN2C)OC1=S,165% (active)
22,O=[N+]([O-])c1ccc(N/N=C/c2ccccc2)cc1,52.2% (active)
23,CN=c1scc(-c2cc(OC)ccc2OC)n1/N=C/c1c(C)[nH]c2ccccc12,32.1% (active)
24,Nc1c(C(=O)c2cccs2)sc2nsc(SCCN3CCCCC3)c12,73.8% (active)
25,Cc1ccc(-n2c(C)cc(/C=N/Nc3ccc([N+](=O)[O-])cn3)c2C)c(C)c1,76.1% (active)

row,Structure (SMILES),inhibition
1,COc1cc(/C=C2/C(=O)NN(c3cccc(Cl)c3)C2=O)cc(Br)c1O,150% (active)
2,CC(C)(C)c1ccc(/C=C2\Oc3c(ccc(O)c3CN3CCN(CCO)CC3)C2=O)cc1,45.6% (active)
3,CN(C)c1ccc(/C=C2\NC(=S)N(Cc3ccccc3)C2=O)cc1,144% (active)
4,Cc1c(C(=O)OC(C)C)sc(NC(=O)c2cccnc2)c1C#N,38.8% (active)
5,CCOC(=O)C1=C(C)Nc2sc(C(=O)c3ccc(Br)cc3)c(N)c2C1c1ccc(C(=O)OC)cc1 (stereo not given),37.3% (active)
6,CCn1c(/C=C/c2ccc([N+](=O)[O-])o2)nc2ccccc2c1=O,49.4% (active)
7,Cc1ccc(Nc2ccccc2N)cc1,36% (active)
8,O=C(Nc1ccc(S(=O)(=O)Nc2nccs2)cc1)c1cc(-c2ccncc2)nc2ccccc12,64.3% (active)
9,CCOc1ccc(/C=C2\SC(=S)N(NC(=O)c3ccncc3)C2=O)cc1OC,65.5% (active)
10,CC(=O)c1cc(NC(=O)c2ccccc2)c(=O)oc1/C=C/N(C)C,123% (active)
11,O=C(NNc1c2ccccc2nc2ccccc12)c1cc2ccccc2cc1O,46.8% (active)
12,C[n+]1ccc(/C=C/c2c[nH]c3ccccc23)cc1,63.7% (active)
13,Cc1c(-c2ccccc2)cn2c1-c1ccc(C)n1CC2,47.3% (active)
14,Cc1c(CC(=O)N2CCN(C(=O)C3COc4ccccc4O3)CC2)c(=O)oc2c(O)c(O)ccc12 (stereo not given),8.71%
15,Oc1ccc(/C=N/Nc2nc(-c3ccccc3F)nc3ccccc23)c(O)c1,41.4% (active)
16,Cn1ccc(=NC=C(C#N)C#N)c2ccccc21,31.9% (active)
17,Cc1cccc2cc3c(N)c(C(=O)N4CCCc5ccccc54)sc3nc12,68.5% (active)
18,Cn1cccc1/C=C1\SC(=S)N(NC(=O)c2ccc(Cl)cc2)C1=O,113% (active)
19,Cc1cc(C)c(/C=C2\C(=O)Nc3ccccc32)[nH]1,118% (active)
20,CCOC(=O)c1c(NC(=S)Nc2ccccc2)sc2c1CCN(C)C2,54% (active)
21,N#CC1=C(N)Oc2c(sc3ccccc23)C1c1ccco1 (stereo not given),76.9% (active)
22,Cc1ccc(CC2S/C(=C(/C#N)C(=O)N3CCOCC3)N(c3ccccc3)C2=O)cc1 (stereo not given),14.3%
23,CN1/C(=c2/s/c(=C3/C(=O)N(c4ccccc4)NC3=Nc3ccccc3)n(C)c2=O)C(C)(C)c2ccccc21,92.8% (active)
24,O=C(C[n+]1cc(Br)cc2ccccc21)c1ccc(F)cc1,54.2% (active)
25,O=C(CN1C(=O)c2ccccc2C1=O)NCc1ccc(C(=O)O)cc1,15.9%

row,Structure (SMILES),inhibition
1,Cc1ccc(-c2nn(-c3ccccc3)cc2/C=C2\SC(=S)N(CCCCCC(=O)O)C2=O)o1,73.6% (active)
2,CN1/C(=C\C=C2\N=C(c3ccc(F)cc3)OC2=O)C(C)(C)c2ccccc21,140% (active)
3,COc1ccc(N=C(C)c2sc3ccccc3c2O)cc1,82.8% (active)
4,Cc1nc2ccccc2nc(=O)c1NNc1ccc([N+](=O)[O-])cc1,47.2% (active)
5,O=C(/C=C/c1ccc(N2CCOCC2)cc1)c1ccccc1,91.3% (active)
6,O=S(=O)(O)Oc1c[nH]c2ccccc12,49.5% (active)
7,CN1C(=O)/C(=C\c2ccc(-c3ccccc3)o2)SC1=S,96.2% (active)
8,N#C/C(=C(/O)COC(=O)COc1ccc(Cl)cc1)c1nc2ccccc2[nH]1,50.6% (active)
9,CCOc1ccc(-n2c(O)c(/C=N/c3ccnn3Cc3ccncc3)c3ccccc3c2=O)cc1,92% (active)
10,CCOC(=O)/C(C#N)=C/c1ccc(N2CCN(Cc3ccccc3)CC2)cc1,92.8% (active)
11,COc1ccc(C2=NN(C(=O)c3ccccc3C(=O)O)C(c3ccccc3O)C2)cc1 (stereo not given),37.9% (active)
12,Cc1cc(/C=N/Nc2ccc([N+](=O)[O-])cn2)c(C)n1-c1cccc(C(=O)O)c1,62.8% (active)
13,CCC(c1nnnn1Cc1ccco1)N(Cc1cc2cc(OC)ccc2[nH]c1=O)C1CCCCC1 (stereo not given),17.9%
14,O=C1NC(=O)C2C1C(c1ccc([N+](=O)[O-])cc1)=NN2Cc1ccccc1 (stereo not given),48% (active)
15,Fc1ccc2nc(Nc3nc4c(s3)CCCC4)sc2c1,37.5% (active)
16,O=C(N/N=C/c1sc(N2CCCCC2)nc1-c1cccs1)c1cccnc1,51.2% (active)
17,O=C(O)C(c1ccccc1)N1C(=O)/C(=C\c2ccc(-c3cccc(Cl)c3)o2)SC1=S (stereo not given),146% (active)
18,CCC(=C/c1sc2ccc3ccccc3c2[n+]1C)/C=C1\Sc2ccc3ccccc3c2N1C,104% (active)
19,N#C/C(=C/c1ccc(N2CCCCC2)o1)C(=O)NCCc1c[nH]c2ccccc12,170% (active)
20,Cc1ccc(Nc2nc(Cl)c(C=O)s2)cc1,77.2% (active)
21,COc1cc(/C=C(\C#N)c2nc3c(s2)CC(C)CC3)ccc1O (stereo not given),125% (active)
22,NNC(=O)c1oc2nc(-c3ccccc3)cc(-c3ccco3)c2c1N,43.8% (active)
23,CCCOc1ccc(Cn2c(O)cc(=O)[nH]c2=O)cc1,30.3% (active)
24,Cc1ccc(N=C2NC(=O)/C(=C/C=C/c3ccco3)S2)cc1C,30.5% (active)
25,NC(=O)c1c(Nc2nc3c(F)cccc3s2)sc2c1CCCC2,97.8% (active)

row,Structure (SMILES),inhibition
1,CS(=O)(=O)c1ccc2c(c1)SC1=NC(=O)/C(=C/c3ccco3)C(=N)N12,60.6% (active)
2,CC1=CC2=NC(=O)/C(=C/c3coc4ccccc4c3=O)C(=N)N2O1,45.6% (active)
3,O=C1Nc2cc(C(=O)N3CCN(c4ccc(F)cc4)CC3)ccc2NC1CSCc1cccc(F)c1 (stereo not given),116% (active)
4,CC1CCN(C(=O)c2ccc3c(c2)NC(=O)CN3)CC1,52.2% (active)
5,Cc1ccc2cc(/C=N/Nc3ccc(C(=O)O)cc3)c(Cl)nc2c1,46.9% (active)
6,CCOc1cc(/C=C(\C#N)c2nc(-c3cccs3)c(NC(C)=O)s2)ccc1O,95.6% (active)
7,Cn1c2ccccc2c2cc(/C=C(\NC(=O)c3ccccc3)C(=O)NCC(=O)O)ccc21,92.9% (active)
8,O=C(Cc1nc2ccccc2[nH]c1=O)c1ccc(Cl)cc1,65.7% (active)
9,CC(=O)n1c(C=Nc2ccccc2)c(O)c2ccccc21,84.6% (active)
10,CCN(CC)c1ccc(/C=N/Nc2nc(C)cc(C)n2)c(O)c1,44.9% (active)
11,COc1cc(N2CCCC2)c(OC)cc1/C=C(/C#N)c1cccc(Br)c1,91.3% (active)
12,CCOc1nnc(C)c2c(C)n(-c3cccc(Cl)c3)nc12,88.4% (active)
13,CN(c1ccccc1)c1ccc(/C=c2\s/c(=C(/C#N)C(=O)C(C)(C)C)n(Cc3ccco3)c2=O)cc1,125% (active)
14,Cc1cc(/C=C2/SC(=O)N(CC(=O)N3CCCC3)C2=O)ccc1N1CCOCC1,78.1% (active)
15,Cc1ccc(S(=O)(=O)N(C)c2nc3ccccc3n3c(C(C)C)nnc23)cc1,3.03%
16,Cc1ccc(C)c2[nH]c(=O)c(CCNC(=O)CC(C)C)cc12,6.2%
17,COc1cc(/C=C2/SC(=S)N(Cc3ccccc3)C2=O)cc(OC)c1O,108% (active)
18,CSC1=N/C(=C\C=C\c2cccs2)C(=O)S1,64.5% (active)
19,N#C/C(=C/c1ccc(N2CCOCC2)o1)C(=O)N1CCOCC1,178% (active)
20,CN(C)CCCn1c(N)c(C#N)c2nc(C#N)c(C#N)nc21,58.9% (active)
21,CCN1/C(=C/c2ccc3ccc(C)cc3[n+]2CC)Sc2ccccc21,59.6% (active)
22,COC(=O)c1[nH]c2cccc(C)c2c1NC(=O)CN1CCCc2ccccc21,29.8% (active)
23,CCCCCCc1cc2cc(-c3nnc(-c4ccccc4)o3)c(=O)oc2cc1O,110% (active)
24,COc1cc2c(cc1O)[C@H](Cc1ccc(Oc3cc(C[C@@H]4NCCc5cc(OC)c(O)cc54)ccc3O)cc1)NCC2,44.2% (active)
25,Cc1cccc(COc2ccccc2/C=N/Nc2ccc([N+](=O)[O-])cc2)c1,98.6% (active)

# Source: PubChem BioAssay AID2153 (The Scripps Research Institute Molecular Screening Center, 2009)
